The full data set covers some 7,900 targets. This sample favours those with a hit. About 0.6% of all pairs of compound and target were hits.
Compound: Cc1cn(-c2cc(NC(=O)c3ccc(C)c(Nc4nccc(-c5cccnc5)n4)c3)cc(C(F)(F)F)c2)cn1 [nilotinib]
Assay: log2 fold change, soluble protein after heating vs DMSO (PISA); higher = thermal stabilisation; K562 cells, 10 uM, 30 min; active = over 0.2 and 3.5 SD of the protein, either way, in both replicates (recomputed)
How it was run: (§1)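 K562 cells at 2×10^6 cells/mL were exposed to 10 μM compound for 30 min, then aliquots were heated for 3 min across 48°C-58°C, pooled, and extracted in PBS containing 0.5% NP-40 at 4°C. The supernatant after 21,000xg for 90 min was taken as soluble protein and measured by TMTpro 16plex LC-MS/MS with channel sums equalised. Thermal stability is reported relative to control samples, with values from duplicates. Fold changes are given on a log2 scale.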

Sequence of UniProt Q96JB5 (Q96JB5 whole entry, looked up): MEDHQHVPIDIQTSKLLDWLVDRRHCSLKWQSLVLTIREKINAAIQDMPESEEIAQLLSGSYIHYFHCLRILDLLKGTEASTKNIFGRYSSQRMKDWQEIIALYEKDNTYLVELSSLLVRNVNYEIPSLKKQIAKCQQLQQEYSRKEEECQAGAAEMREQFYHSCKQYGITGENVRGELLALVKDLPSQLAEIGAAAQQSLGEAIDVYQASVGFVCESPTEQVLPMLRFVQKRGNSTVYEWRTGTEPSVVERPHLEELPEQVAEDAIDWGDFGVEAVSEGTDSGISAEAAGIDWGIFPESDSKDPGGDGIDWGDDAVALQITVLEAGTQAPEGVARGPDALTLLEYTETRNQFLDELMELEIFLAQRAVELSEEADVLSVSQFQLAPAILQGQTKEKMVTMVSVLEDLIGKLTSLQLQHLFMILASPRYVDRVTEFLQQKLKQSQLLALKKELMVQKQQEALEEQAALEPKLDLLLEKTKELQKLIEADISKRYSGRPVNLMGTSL
Sequence of UniProt Q9BT78 (Q9BT78 whole entry, looked up): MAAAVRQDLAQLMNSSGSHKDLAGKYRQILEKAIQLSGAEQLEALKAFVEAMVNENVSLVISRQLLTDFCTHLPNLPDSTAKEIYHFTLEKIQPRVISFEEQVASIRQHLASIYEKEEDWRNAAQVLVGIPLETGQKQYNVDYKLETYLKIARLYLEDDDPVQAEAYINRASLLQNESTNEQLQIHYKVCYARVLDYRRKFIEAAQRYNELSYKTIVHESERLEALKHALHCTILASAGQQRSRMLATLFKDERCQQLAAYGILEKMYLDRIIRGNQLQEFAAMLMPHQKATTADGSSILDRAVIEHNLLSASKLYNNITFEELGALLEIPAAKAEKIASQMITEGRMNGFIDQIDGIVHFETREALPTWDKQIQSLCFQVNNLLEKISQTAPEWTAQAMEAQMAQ
Sequence of UniProt Q9Y646 (Q9Y646 whole entry, looked up): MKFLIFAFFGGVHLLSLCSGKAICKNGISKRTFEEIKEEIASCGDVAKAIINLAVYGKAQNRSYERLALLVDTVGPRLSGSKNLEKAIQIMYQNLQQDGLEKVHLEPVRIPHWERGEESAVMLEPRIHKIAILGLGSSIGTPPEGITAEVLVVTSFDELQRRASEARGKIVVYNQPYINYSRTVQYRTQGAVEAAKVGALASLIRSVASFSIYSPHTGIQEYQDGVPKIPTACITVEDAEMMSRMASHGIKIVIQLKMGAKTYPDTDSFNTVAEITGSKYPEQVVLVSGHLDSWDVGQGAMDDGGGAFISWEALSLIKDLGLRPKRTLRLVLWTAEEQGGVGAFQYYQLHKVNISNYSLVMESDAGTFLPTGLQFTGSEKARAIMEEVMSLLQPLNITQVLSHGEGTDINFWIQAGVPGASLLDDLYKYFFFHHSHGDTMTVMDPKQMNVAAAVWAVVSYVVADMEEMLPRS
Sequence of UniProt P14854 (P14854 whole entry, looked up): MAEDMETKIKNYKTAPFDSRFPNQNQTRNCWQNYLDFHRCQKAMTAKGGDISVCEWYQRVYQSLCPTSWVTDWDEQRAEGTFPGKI
Sequence of UniProt Q8N163 (Q8N163 whole entry, looked up): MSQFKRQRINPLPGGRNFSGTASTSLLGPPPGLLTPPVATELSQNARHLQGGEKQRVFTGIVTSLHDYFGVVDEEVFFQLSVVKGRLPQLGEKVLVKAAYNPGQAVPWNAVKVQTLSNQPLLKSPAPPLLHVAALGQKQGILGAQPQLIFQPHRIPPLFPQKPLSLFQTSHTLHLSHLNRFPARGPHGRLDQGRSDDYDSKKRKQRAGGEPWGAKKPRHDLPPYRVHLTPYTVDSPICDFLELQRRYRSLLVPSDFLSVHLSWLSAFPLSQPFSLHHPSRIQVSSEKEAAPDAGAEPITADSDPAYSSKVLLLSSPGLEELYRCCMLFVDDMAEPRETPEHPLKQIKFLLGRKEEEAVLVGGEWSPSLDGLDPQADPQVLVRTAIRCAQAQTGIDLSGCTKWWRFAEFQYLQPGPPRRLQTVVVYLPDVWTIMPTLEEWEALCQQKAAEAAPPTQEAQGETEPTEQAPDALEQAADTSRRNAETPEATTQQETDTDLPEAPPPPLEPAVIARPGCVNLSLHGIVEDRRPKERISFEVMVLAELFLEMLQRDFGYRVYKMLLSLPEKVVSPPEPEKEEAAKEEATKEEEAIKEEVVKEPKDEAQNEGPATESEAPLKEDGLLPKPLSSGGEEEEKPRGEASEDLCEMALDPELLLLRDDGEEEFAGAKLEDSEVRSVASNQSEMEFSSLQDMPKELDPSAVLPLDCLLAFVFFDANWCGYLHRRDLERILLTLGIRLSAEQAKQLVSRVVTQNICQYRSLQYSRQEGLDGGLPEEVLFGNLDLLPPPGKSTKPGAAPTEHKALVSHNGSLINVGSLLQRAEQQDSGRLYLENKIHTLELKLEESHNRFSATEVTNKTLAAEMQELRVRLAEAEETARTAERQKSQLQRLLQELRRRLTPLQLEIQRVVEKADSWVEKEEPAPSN
Sequence of UniProt P41208 (P41208 whole entry, looked up): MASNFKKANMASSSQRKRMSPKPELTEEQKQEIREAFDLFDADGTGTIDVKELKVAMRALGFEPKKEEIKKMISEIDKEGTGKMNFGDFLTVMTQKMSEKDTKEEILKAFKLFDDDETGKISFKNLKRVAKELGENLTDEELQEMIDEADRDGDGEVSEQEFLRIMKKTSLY
Sequence of UniProt Q01459 (Q01459 whole entry, looked up): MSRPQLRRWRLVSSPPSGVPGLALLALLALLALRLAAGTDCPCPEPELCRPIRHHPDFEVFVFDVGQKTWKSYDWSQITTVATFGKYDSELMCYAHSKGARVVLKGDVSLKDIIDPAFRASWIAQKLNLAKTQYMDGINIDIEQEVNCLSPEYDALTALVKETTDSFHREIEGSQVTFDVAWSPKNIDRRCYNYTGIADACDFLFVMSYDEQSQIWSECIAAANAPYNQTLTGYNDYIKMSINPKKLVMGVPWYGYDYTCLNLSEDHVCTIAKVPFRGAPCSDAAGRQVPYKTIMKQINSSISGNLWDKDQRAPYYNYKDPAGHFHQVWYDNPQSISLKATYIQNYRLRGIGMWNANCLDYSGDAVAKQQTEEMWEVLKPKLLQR
Sequence of UniProt Q96KP4 (Q96KP4 whole entry, looked up): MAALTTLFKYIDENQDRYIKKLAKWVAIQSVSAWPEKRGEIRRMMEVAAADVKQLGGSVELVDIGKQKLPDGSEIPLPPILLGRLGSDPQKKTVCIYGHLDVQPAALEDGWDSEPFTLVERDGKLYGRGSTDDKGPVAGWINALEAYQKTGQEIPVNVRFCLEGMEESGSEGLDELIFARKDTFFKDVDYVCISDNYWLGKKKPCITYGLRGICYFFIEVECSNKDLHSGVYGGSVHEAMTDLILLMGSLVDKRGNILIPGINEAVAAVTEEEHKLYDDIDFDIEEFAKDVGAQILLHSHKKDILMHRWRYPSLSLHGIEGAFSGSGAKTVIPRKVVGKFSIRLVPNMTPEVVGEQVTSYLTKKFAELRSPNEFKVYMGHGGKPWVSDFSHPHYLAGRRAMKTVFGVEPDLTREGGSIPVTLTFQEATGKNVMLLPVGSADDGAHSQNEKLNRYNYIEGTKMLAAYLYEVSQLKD
Sequence of UniProt P33240 (P33240 whole entry, looked up): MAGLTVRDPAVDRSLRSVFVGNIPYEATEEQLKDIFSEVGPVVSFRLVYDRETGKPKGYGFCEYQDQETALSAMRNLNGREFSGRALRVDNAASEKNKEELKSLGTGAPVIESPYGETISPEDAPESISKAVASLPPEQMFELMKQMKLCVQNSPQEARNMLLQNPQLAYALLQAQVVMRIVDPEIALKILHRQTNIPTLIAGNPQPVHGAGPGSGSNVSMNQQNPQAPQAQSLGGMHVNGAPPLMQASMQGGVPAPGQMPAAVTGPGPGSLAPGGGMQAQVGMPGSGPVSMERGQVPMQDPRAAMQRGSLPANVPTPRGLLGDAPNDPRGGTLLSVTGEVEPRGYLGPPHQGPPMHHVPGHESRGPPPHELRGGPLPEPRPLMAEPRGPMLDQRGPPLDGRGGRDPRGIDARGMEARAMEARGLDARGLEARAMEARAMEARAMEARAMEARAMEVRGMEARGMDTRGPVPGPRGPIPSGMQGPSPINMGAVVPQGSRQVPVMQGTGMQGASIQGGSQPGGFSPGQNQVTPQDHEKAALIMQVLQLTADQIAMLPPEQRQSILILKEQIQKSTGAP
Sequence of UniProt Q99439 (Q99439 whole entry, looked up): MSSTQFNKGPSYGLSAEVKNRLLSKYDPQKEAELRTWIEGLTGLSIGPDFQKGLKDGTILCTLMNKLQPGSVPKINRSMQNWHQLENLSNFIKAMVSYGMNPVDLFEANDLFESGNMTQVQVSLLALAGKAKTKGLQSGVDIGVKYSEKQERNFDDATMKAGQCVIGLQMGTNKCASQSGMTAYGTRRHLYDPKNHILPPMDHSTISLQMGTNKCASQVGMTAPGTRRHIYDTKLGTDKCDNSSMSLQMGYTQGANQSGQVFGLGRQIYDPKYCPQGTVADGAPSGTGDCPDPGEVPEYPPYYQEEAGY
Sequence of UniProt P21964 (P21964 whole entry, looked up): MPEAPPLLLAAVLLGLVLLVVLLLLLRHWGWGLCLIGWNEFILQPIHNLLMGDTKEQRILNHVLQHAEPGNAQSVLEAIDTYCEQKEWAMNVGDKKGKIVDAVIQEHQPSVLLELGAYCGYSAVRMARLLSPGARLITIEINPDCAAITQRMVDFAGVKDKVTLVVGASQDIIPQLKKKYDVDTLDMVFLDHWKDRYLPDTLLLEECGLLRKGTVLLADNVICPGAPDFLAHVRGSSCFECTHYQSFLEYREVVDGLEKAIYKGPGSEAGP
Sequence of UniProt P00915 (P00915 whole entry, looked up): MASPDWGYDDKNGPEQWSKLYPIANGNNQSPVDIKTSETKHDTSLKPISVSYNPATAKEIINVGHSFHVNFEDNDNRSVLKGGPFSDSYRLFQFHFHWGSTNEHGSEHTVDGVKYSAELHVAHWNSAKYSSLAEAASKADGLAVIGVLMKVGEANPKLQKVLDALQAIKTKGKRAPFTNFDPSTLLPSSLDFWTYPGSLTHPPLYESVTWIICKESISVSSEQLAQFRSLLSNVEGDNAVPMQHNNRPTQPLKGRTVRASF

log2 fold change, active:
CRK (UniProt P46108) -0.826

log2 fold change, inactive:
CD151 (UniProt P48509) -0.072, CBX1 (UniProt P83916) 0.141, CHCHD2 (UniProt Q9Y6H1) 0.037, CCNK isoform 4 (UniProt O75909) 0.045, CBR1 (UniProt P16152) -0.012, CASP2 (UniProt P42575) -0.037, COCH (UniProt O43405) 0.2, CTBS (UniProt Q01459) 0.016, CDKN2AIP (UniProt Q9NXV6) -0.021, CBS (UniProt P35520) 0.025, COMT (UniProt P21964) 0.01, CCDC9 (UniProt Q9Y3X0) 0.002, CHD4 isoform 2 (UniProt Q14839) -0.143, COX5A (UniProt P20674) 0.067, CLCN3 (UniProt P51790) -0.007, C4A (UniProt P0C0L4) 0.027, CCAR2 isoform 2 (UniProt Q8N163) -0.053, COPS4 (UniProt Q9BT78) 0, CDK16 isoform 2 (UniProt Q00536) 0.013, COPS3 (UniProt Q9UNS2) 0.006, C4orf33 (UniProt Q8N1A6) 0.03, COPS8 (UniProt Q99627) 0.018, CDK5RAP3 isoform 4 (UniProt Q96JB5) -0.094, CCZ1 (UniProt P86791) 0.024, CSTF2 (UniProt P33240) -0.029, COX6B1 (UniProt P14854) -0.02, CNDP2 (UniProt Q96KP4) 0.045, CPQ (UniProt Q9Y646) 0.017, CA1 (UniProt P00915) -0.004, CNN2 (UniProt Q99439) -0.075, CSNK2A2 (UniProt P19784) -0.009, CNOT2 (UniProt Q9NZN8) 0.048, CETN2 (UniProt P41208) 0.071, CPSF1 (UniProt Q10570) 0.065, CSTF3 (UniProt Q12996) -0.044

Compound: Cc1nc(Nc2n[nH]c3c2CN(C(=O)N[C@H](CN(C)C)c2ccccc2)C3(C)C)c2sccc2n1
Assay: as above
How it was run: as §1

log2 fold change, inactive:
CD151 (UniProt P48509) 0.157, CBX1 (UniProt P83916) -0.089, CHCHD2 (UniProt Q9Y6H1) 0.029, CCNK isoform 4 (UniProt O75909) 0.046, CBR1 (UniProt P16152) 0.003, CASP2 (UniProt P42575) 0.076, COCH (UniProt O43405) -0.288, CTBS (UniProt Q01459) -0.007, CDKN2AIP (UniProt Q9NXV6) 0.034, CBS (UniProt P35520) -0.012, COMT (UniProt P21964) 0.119, CCDC9 (UniProt Q9Y3X0) 0.117, CHD4 isoform 2 (UniProt Q14839) -0.267, COX5A (UniProt P20674) -0.023, CLCN3 (UniProt P51790) 0.04, C4A (UniProt P0C0L4) 0.136, CCAR2 isoform 2 (UniProt Q8N163) -0.023, COPS4 (UniProt Q9BT78) -0.01, COPS3 (UniProt Q9UNS2) 0.004, C4orf33 (UniProt Q8N1A6) -0.024, COPS8 (UniProt Q99627) -0.008, CDK5RAP3 isoform 4 (UniProt Q96JB5) 0.012, CCZ1 (UniProt P86791) -0.022, CSTF2 (UniProt P33240) 0.074, COX6B1 (UniProt P14854) -0.01, CNDP2 (UniProt Q96KP4) -0.015, CPQ (UniProt Q9Y646) 0.053, CA1 (UniProt P00915) -0.014, CNN2 (UniProt Q99439) -0.074, CSNK2A2 (UniProt P19784) 0.016, CNOT2 (UniProt Q9NZN8) -0.063, CRK (UniProt P46108) -0.136, CETN2 (UniProt P41208) -0.055, CPSF1 (UniProt Q10570) -0.002, CSTF3 (UniProt Q12996) 0.176

log2 fold change, active:
CDK16 isoform 2 (UniProt Q00536) 0.619

Source: the supplement of paper PMC10849652
